High-throughput results as filed in PubChem.
Pf apPOL inh: Pf-apPOL DNA polymerase inhibition. Recombinant Pf-apPOL, molecular beacon fluorescence, 1.5 h. inhibition, % at 10 µM. hit rate 0.25% among 210,000. AID 1794808
mHTT CaM bind: mHTT-calmodulin interaction abrogation. hit rate 3.6% among 190,000. AlphaScreen His-mHTT/GST-CaM binding, luminescence. inhibition, % at 15 µM. P42858
Of the large screens only hits and unclear results are named; the others gave an inactive call. The list is not random: actives were taken first. Their share in the collection is about 3.5%. Cut-off read from the data, not from the text of the source: active = inhibition above about 50%; inactive = the rest.

COc1ccc(NC2CCC(C3OCCO3)CC2O)cc1 (centres undefined)	none
COc1cc(CNc2ccc3c(c2)CCC3)c([N+](=O)[O-])cc1OC	mHTT CaM bind 71
CC(=O)N1c2c(cc(Br)cc2S(=O)(=O)Nc2cccc(C(F)(F)F)c2)CC1C (centres undefined)	none
CN(C)c1cccc(OCc2noc(-c3ccccc3Cl)n2)c1	mHTT CaM bind 67.5
Cc1cc(NC(=O)CSc2nc3n[nH]c(C)c3c(=N)n2-c2ccc(Cl)c(C)c2)no1	none
COc1cccc(N2C(=O)C(=Cc3ccc(O)c(O)c3)SC2=S)c1	mHTT CaM bind 98
CCOc1cc(C(c2c(C)[nH][nH]c2=O)c2c(C)[nH][nH]c2=O)ccc1O	none
O=C(Nc1ccc(F)c(F)c1)C(NS(=O)(=O)c1cccs1)c1ccccc1 (centres undefined)	none
COCCn1cc2c3c(cccc31)CN(C(=O)Cc1ccccc1Cl)CC2	mHTT CaM bind 71
Cc1nc(CSc2ccc3nnc(-c4ccccn4)n3n2)cs1	mHTT CaM bind 76
CCC(=O)Nc1cc(C(=O)NCc2cc(F)cc(F)c2)c2ccc(C)nc2c1	mHTT CaM bind 54
CCCC(=O)N1CCc2cn(CC)c3cccc(c23)C1	none
Clc1ccccc1CSc1nc(NCc2ccco2)c2ccccc2n1	none
O=C(NCCS(=O)(=O)N1CCN(c2ncccn2)CC1)c1ccc(F)cc1F	none
Cc1ccc(NC(=O)C2(C)Oc3cccnc3N(C)C2=O)cc1 (centres undefined)	none
CCOc1ccc(C=Nc2ccc(S(=O)(=O)Nc3ccccn3)cc2)cc1OCC	none
CC(=O)c1cc2c(cc1NC(=NS(=O)(=O)c1ccc(C)cc1)c1ccc(Cl)cc1)OCO2	none
N#CC(=Cc1c(Cl)cccc1Cl)S(=O)(=O)c1ccc(Cl)cc1	none (no result: mHTT CaM bind)
Cc1nc(C)c(-c2nnc(NC(=O)CCOc3ccccc3)o2)s1	mHTT CaM bind 63.6
Cc1ccc(-c2ncc(C(=O)N3CCCC3)c(N3CCCCC3)n2)cc1	none
CCn1cc(CN2CCCC(c3nc(-c4ccc(F)cc4)n[nH]3)C2)cn1 (centres undefined)	none
Cc1ccc(-n2ncc3c(=O)[nH]c(SCC(=O)Nc4ccc(C)cc4C)nc32)cc1	none
Cc1c(NC(NC(=O)c2cccs2)C(Cl)(Cl)Cl)c(=O)n(-c2ccccc2)n1C (centres undefined)	none
O=C(CSc1nc2ccccc2[nH]1)c1ccc(Cl)c(Cl)c1	mHTT CaM bind 51
Cc1nc(C)c(-c2nnc(NC(=O)Nc3ccccc3Cl)o2)s1	none
COc1ccccc1-c1cc2c(c3c1ccn3C)C1CCC2O1 (centres undefined)	none
COc1cccc(CNc2ccc3c(c2)ncn3C2CCCCC2)c1OC	none
CSC1=N/C(=C\c2ccc(N(C)C)cc2)C(=O)S1	none
CN(C)CCN1C(=O)C(O)=C(C(=O)c2ccco2)C1c1ccc([N+](=O)[O-])cc1 (centres undefined)	none
COc1ccc(Nc2nc(C(=O)Nc3ccc4c(c3)OCCO4)cs2)c(OC)c1	mHTT CaM bind 53.3
CCCCSc1oc(-c2ccco2)nc1S(=O)(=O)c1ccc(Cl)cc1	none
CC(C)CC(=O)NC(Cc1ccccc1)c1nnc(N2CCCC2)o1 (centres undefined)	none
CC(=O)Nc1ccc2c(c1)CCC2	none (no result: mHTT CaM bind)
COc1ccccc1CNC(=O)Cc1nc2nc(C)c(Cc3cccc(Cl)c3)c(C)n2n1	mHTT CaM bind 57.0
O=C(CCC1CCCN(C(=O)Nc2cccc(F)c2)C1)N1CCN(c2ccccc2)CC1 (centres undefined)	mHTT CaM bind 50
O=c1[nH]c2c(s1)C(c1cccnc1)C1C3CCC(C3)C1S2 (centres undefined)	none
CC1C(=O)N(Cc2cn(Cc3ccco3)nn2)CCS(=O)(=O)N1Cc1ccc(-c2ccc(F)cc2Cl)cc1 (centres undefined)	mHTT CaM bind 81.0
O=C1C(Nc2ccc(Cl)cc2)=C(n2nnc3ccccc32)C(=O)c2ccccc21	none
COc1ccc(-c2nc3c(c(=O)[nH]2)CCN(C(=O)c2ccsc2)C3)cc1	none
COc1cc(C2C=C(c3ccc(F)cc3)Nc3nnnn32)ccc1OC(F)F (centres undefined)	none
Nc1cc(Br)cc2cccnc12	none
COc1cccc2c1oc(=O)c1c(N)nc3c(c12)CC(C)CC3 (centres undefined)	none
O=C(CSc1nnc(SCC(=O)NC2Cc3ccccc3C2)s1)NC1Cc2ccccc2C1	none (no result: mHTT CaM bind)
Cc1c(C)n(CC(O)CNc2ccccc2)c2ccccc12 (centres undefined)	mHTT CaM bind 54
Cc1nc(C)c(C(=O)OCc2cc(-c3ccc4c(c3)OCCO4)on2)s1	none
O=c1[nH]c(O)c(C=C2C=Nc3ccccc32)[nH]1	none (no result: mHTT CaM bind)
COc1ccccc1CNc1ccc2c(c1)ncn2C1CCCCC1	mHTT CaM bind 55
COCCn1cc2c3c(cccc31)CN(C(=O)CCCc1ccccc1)CC2	mHTT CaM bind 90.7
C=CCc1cccc(C2Nc3ccccc3C(=O)N2O)c1O (centres undefined)	Pf apPOL inh 57
Cc1cccc(NC(=O)c2ccc(F)cc2)c1C(=O)O	none
CC(=O)Nc1ccc2c(c1)C1C=CCC1C(c1ccccc1F)N2 (centres undefined)	mHTT CaM bind 73
c1ccc2c(c1)nnn2CCSCCn1nnc2ccccc21	none
CCc1nc(SCC(=O)Nc2nc3c(s2)CCCC3)n[nH]1	none
FC(F)(F)c1ccc(CSc2c[nH]c3ccccc23)cc1	mHTT CaM bind 87
O=C(/C=C/c1ccco1)Nc1c2c(nn1-c1ccc(F)cc1)CSC2	mHTT CaM bind 98
CCc1nc(-c2ccc(C(=O)N3CCc4ccccc4C3)cc2)cs1	mHTT CaM bind 60
Cc1ccnc(N2CCC(C(=O)N(C)Cc3ccccc3)CC2)n1	none
Cc1ccc(NC(=O)c2cnc3ccccc3n2)cc1	none
O=C(Nc1ccc(F)c(F)c1)c1c(O)c2cccnc2n(-c2cccc(F)c2)c1=O	none
O=C(Nc1ccc(C(F)(F)F)cc1)C(NS(=O)(=O)c1cccs1)c1ccccc1 (centres undefined)	mHTT CaM bind 84
CCNC(=O)c1ccc2c(c1)N(S(=O)(=O)c1ccccc1F)CC2	none
COc1ccccc1C1=NOC(C(=O)N2CCN(C)CC2)C1 (centres undefined)	none
Cc1ccc(-c2ncc(C(=O)N3CCCCCC3)c(-c3ccncc3)n2)cc1	mHTT CaM bind 56
O=C(c1nc(N2CCCCCC2)c2oc3ccccc3c2n1)N1CCCC1	none
COc1ccc(C(=O)Nc2nccs2)cc1S(=O)(=O)N1CCOCC1	none
CCN(CC)c1ccc2cc(C(N)=O)c(=Nc3ccccc3C)oc2c1	mHTT CaM bind 54
COc1ccccc1/C=C/C(=O)Nc1nc2ccccc2s1	none
CC1=C(C(=O)Nc2ccc(C)c(Cl)c2)C(c2ccccc2Cl)NC(=O)N1 (centres undefined)	mHTT CaM bind 90
C=C[C@@H]1c2cc(C)ccc2N(S(=O)(=O)c2ccc(C)cc2)[C@H](c2ccc(C(C)(F)F)cc2)C1(C#N)C#N	mHTT CaM bind 90
COc1cccc(-c2cc3n(n2)CCCN(C(=O)CCc2ccccc2OC)C3)c1	none
COc1cccc(COc2cn(C)c(C(=O)N3CCN(c4ncccn4)CC3)cc2=O)c1	none
Cc1cccc(CC(=O)N2CCN(c3nc4ccccc4n(C)c3=O)CC2)c1	none
O=C(Nc1ccc(Cl)c(Cl)c1)c1cc(S(=O)(=O)NC2CCCCC2)ccc1F	mHTT CaM bind 78
OCCNCCOc1ccc(Br)cc1	none
Cc1ccc(NC(=O)C2C(C=C(Cl)Cl)C2(C)C)cc1C (centres undefined)	none
Cc1ccccc1CSC1=NN2CCCC(=O)N=C2S1	none
Cc1cc(C)nc(NC(=O)c2ccc(-c3ccccc3)cc2)n1	none
